These results are taken from the supplement of paper PMC6555819.

This assay deals with VDR:RXRa (NR concentration 270 nM, RXRa partner concentration 90 nM). In words: PBM binding z-score (relative to random genomic background probes); higher = stronger binding; sequences stand for … in GC…GCGATTGACAGCGTAGAATGAAGG
As to the method: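 Protein-binding microarray (Agilent 4x180K custom design, double-stranded 60-nt probes: 5' GC cap, 34-nt variable region, 24-nt constant primer region; full probe sequence given). Purified or IVT nuclear receptor:RXRα heterodimers (3:1 NR:RXRα, mostly 270:90 nM) or homodimers were incubated for 1 h in PBS with 2% milk and no ligand, then detected with Alexa488 antibodies. Fluorescence from o1-orientation probes (~5 replicates averaged) was converted to z-scores against 500 random hg19 background probes. Variable regions are seed direct-repeat (DR0–DR5) sites, all their single-nucleotide variants and half-site ablations.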
On to ATCGAAGGGTCGAGGTGAGTATAGAGAAAGGGAA, for which the PBM binding z-score came to 1.37.

Sequence TCTAGCAGGCCCGAGGGTCACTCAAGAGGTACGG gave a PBM binding z-score of 1.14.

Turning to CCGACCGGGGCAGAAAGGTTACCATACCATCCGG, the PBM binding z-score was 1.5.

Sequence ATCTCTACGTAAGACTCAGTTCAGTGAAGAACGC returned a PBM binding z-score of 0.645.

With AGAATGAGGTTACCAAAGATCAGCGAAACGCTTG, the PBM binding z-score amounted to 1.33.

TCTTGAAGATCAATAGAGGTTAAGAAAGTGCGCT displayed a PBM binding z-score of 1.92.

In the case of CAAACTAAGTCACCGGAAGGTCAAAGTCCGCATG, the PBM binding z-score amounted to 3.59.

The sequence GGAACGAGGGCAAGTTGATTGCAGAGTTTGATGG displayed a PBM binding z-score of 0.675.

Take CCTAGTAGGTCAGGAGGTCACACACCGGATATGA: the PBM binding z-score turned out to be 4.92.

As to ATCTCTAGGTAAAAGTTCAGTGTATCCCGAGGAT, the PBM binding z-score amounted to 1.56.

Regarding AGTGAAAGTTCATCTAGGTAACGTAAGATATGCT, the PBM binding z-score stood at 4.97.

For ACTAGCAGGCCAAGGGTTACTCAAGATTAGTCCG, the PBM binding z-score came out at 0.0944.

In turn, TCGAGTAGGTTAGGGGCCTTCAGAATGGCGTCGA showed a PBM binding z-score of -0.482.

Consider CGTCCAAGCTCAAAGGTCAGTGAAGAGATGACGG, for which the PBM binding z-score is 2.31.

On to TCTTGTAGATCGGCAGGTTAAGAAAGCTGGCCAA, for which the PBM binding z-score came out at 0.405.

For CCTAGTTGGTCCGGAGGTCACACACCGGATATGA, the PBM binding z-score came out at 3.77.

The sequence CGAAGTAGGTCATCCAGGACAGTGAATACATTGA gave a PBM binding z-score of 5.12.

In turn, AGAACGAGGGCAATGAGTGGATAGCACGGGTGGC came in with a PBM binding z-score of 1.49.

In turn, TCTTGTAGATCAGCAGATTAAGAAAGCTGGCCAA yielded a PBM binding z-score of 0.172.

CATCGGAGGACAGAAGGTCAGAGCTGTCCGCTTT: the PBM binding z-score amounted to 1.06.

For the sequence GCTTACGGGTCTAAGGTTATAGCATGAATAGAAT, the PBM binding z-score came out at 1.01.

Turning to AAATGTAGGTTATCGGGTCATTCAGTTTGCGCAT, the PBM binding z-score was 5.22.

For the sequence CCGAGTGGGGCAGAAAGGTTACCATACCATCCGG, the PBM binding z-score came out at 0.759.

AATACAGGGTCATCGTAGGCCAGTGTACGCACAG had a PBM binding z-score of 5.18.

With CGAACTAGGTCATTGGCAGGACAGTGAATAGTAA, the PBM binding z-score amounted to 2.07.

Regarding CCGACTGGGGCAGAAAGGATACCATACCATCCGG, the PBM binding z-score was -0.772.

Turning to CGAACTAGGTCAAAGGTCAAAGTCGAGCCAACCA, the PBM binding z-score worked out at 6.78.

Take GCCTGTAGATCAAGGTTAAGAAAGACTAAGCTAA: the PBM binding z-score was found to be 0.142.

For AGAATGAGGTTTTACGTAGATCAGGGAAGAAAGT, the PBM binding z-score was -0.19.

Take CAAACTAGCTCAAAGGTCAAAGTCGAGCCAACCA: the PBM binding z-score was 4.72.

In turn, CGAACTGGGTCATTGACAGGACAGTGAATAGTAA yielded a PBM binding z-score of 2.05.

Sequence CGAACTCGGTCAAGGACAGTGAATCTCCGCACGC came in with a PBM binding z-score of 0.0619.

Sequence TCTGCTAGGTCAATGATGGTCAGCTAATCTGCTA showed a PBM binding z-score of 1.32.

On to TCGAGTAGGTTATCAATGGGGCATTCAGCTTTCT, for which the PBM binding z-score stood at 0.361.

ACTTACGGGTCAACGAGGTTACAGCACGCGTATA showed a PBM binding z-score of 7.79.

Sequence AGAATGAGGTTACCAAACATCAGGGAAACGCTTG returned a PBM binding z-score of 1.04.

As for CGAACTAGGTCATTGACAGGAGAGTGAATAGTAA, the PBM binding z-score worked out at 1.62.

Regarding CGAACTAAGTCAAGGACAGTGAATCTCCGCACGC, the PBM binding z-score was -0.36.

Regarding GTACCACGGTGAATAGGTCGTTGATGAGTAGGCG, the PBM binding z-score is -0.0883.

With CAAACTAGGCCACCGGAAGGTCAAAGTCCGCATG, the PBM binding z-score stood at 3.2.
